Screening results from PubChem.
In the library only some 28% were active in any assay of this set; here they are far more common.
CYP2C9 inh – human CYP2C9 inhibition | P11712 | CYP2C9 Supersomes, luciferin-H conversion, luminescence | inhibition, % at 5 µM | 96,000 tested, 20% active | AID 777;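 active = blocking of liver enzyme CYP2C9 beyond about 50% at 5 µM, limit read from the data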
CYP2C19 activ – cytochrome P450 2C19 (human) activation; P33261; recombinant CYP2C19, luciferin-H EGE luminescence; hits give high values; 0 = fully inhibited enzyme, 1 = untreated enzyme; activation factor at 5 µM; 96,000 tested, under 10 active; AID 1025;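 active = activation factor of at least 2 at 5 µM in the primary screen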;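 also: 0 = wells with 2.5 mM tranylcypromine and 1 = vehicle-only wells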
CD11b adhes inh – CD11b/CD18-fibrinogen binding inhibition; P05107+P11215; K562 CD11b/CD18 adhesion to fibrinogen, ATPlite luminescence; Mn2+ added to activate the integrin; inhibition, % at 10 µM; 93,000 tested, 0.54% active; AID 1497;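 active = primary inhibition of 50% or more at 10 µM, then 40% or more on retest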
CYP2C9 activ – increases human cytochrome P450 2C9 activity; P11712; recombinant CYP2C9, luciferin-H conversion, luminescence; hits give high values; factor 1 = untreated enzyme, 0 = blocked; activation factor at 5 µM; 96,000 tested, 1.4% active;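 active = activation factor of 2 or more for CYP2C9 at a 5 µM dose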;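 also: 0 = sulfaphenazole-blocked wells and 1 = vehicle-only wells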
Mac1 fbg enh – enhancers of human CD11b/CD18 binding to fibrinogen. P05107+P11215. K562 CD11b/CD18 adhesion to fibrinogen, ATPlite luminescence. activation, % at 10 µM. 93,000 tested, 0.07% active. AID 1499;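 active = 10 µM primary screen giving 50% or more activity, confirmed by 40% or more on retest at that dose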
CYP2C19 inh – blocks human cytochrome P450 2C19. P33261. CYP2C19 Supersomes, luciferin-H EGE luminescence, 30 min. inhibition, % at 5 µM. 96,000 tested, 21% active. AID 778;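 active = CYP2C19 inhibition above a set limit at 5 µM in the primary screen, cut at about 50% in these data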;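 also: plate controls were negative control wells for no effect and 2.5 mM tranylcypromine positive control for full effect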
Active calls of the source: *; . = not tested or not shown.

SMILES	CYP2C9 inh	CYP2C19 activ	CD11b adhes inh	CYP2C9 activ	Mac1 fbg enh	CYP2C19 inh
O=C(OCc1ccccc1Cl)c1ccc(-n2cnnc2)cc1	90.5*	0	25.1	0.1	-6.0	97.7*
COc1ccccc1Nc1nc(N)nc(CSCCO)n1	-1.4	1	-14.1	1	-3.8	-1.9
OC(CN1CCOCC1)CN(c1ccccc1)c1ccccc1 (centres undefined)	64.9*	0.3	17.0	0.4	0.4	69.5*
COc1ccc(S(=O)(=O)NC(CC(=O)NCCc2ccc(OC)c(OC)c2)c2ccco2)cc1 (centres undefined)	9.7	1	-24.2	0.9	1.4	2.1
Cc1cc(Cl)ccc1OCC(=O)NC1CCCC1	66.8*	0	38.7	0.3	-6.8	98.1*
Cc1onc(-c2ccccc2Cl)c1C(=O)Nc1ccc(S(=O)(=O)N2CCCC2)cc1	74.9*	0.7	-7.3	0.3	-2.5	30.4
CCSc1cnc(-c2ccccc2)n1CC	11.6	0.6	9.6	0.9	-3.0	39.2
Nc1nc(-c2ccccc2)cs1	-5.9	1	-33.4	1.1	-1.3	3.6
COc1ccc(OC(=O)c2cnn(-c3ccccc3)c2C)cc1	39.0	0.8	-2.5	0.6	-2.7	19.5
O=C(Cc1ccccc1F)Nc1nc(-c2cccs2)cs1	99.1*	0.1	33.8	0	-4.4	93.6*
Cc1cccc(NC(=S)N(c2ccccc2)C(C)C)c1C	.	.	5.6	.	-3.1	.
Cc1ccc(C(C)C)c(OCC(=O)Nn2c(C)nc3ccccc3c2=O)c1	84.4*	0.9	-0.3	0.2	-0.9	6.5
CCOc1ccc(S(=O)(=O)Oc2ccc3ccccc3c2)cc1	.	.	91.7	.	-7.0	.
O=C(Nc1cccc2ncccc12)c1cccnc1	-26.3	1.1	-20.4	1.3	-0.3	-6.8
Cn1nc(C(F)(F)F)c(C(=O)Nc2ccc(F)cc2F)c1Oc1cccc(Cl)c1	22.0	0.9	-0.7	0.8	-1.4	13.7
COCCNC(=O)Cn1nc(C(F)(F)F)cc1C	5.7	1	-6.0	0.9	-6.4	-0.9
O=C(CCC(=O)c1cccs1)NCc1ccc(F)cc1	-71.0	0.3	-1.3	1.7	-0.4	72.5*
NC(=O)C1CCN(Cc2nc(-c3ccccc3)no2)CC1	7.3	1	-2.4	0.9	-2.3	4.9
O=C(Nc1c(C(=O)NCc2ccco2)cnn1-c1ccccc1)c1cccc(F)c1	87.4*	0.3	-9.1	0.1	-1.9	67.1*
CCc1cccc(C)c1NC(=O)C(c1ccccc1)N1CCC1=O (centres undefined)	-8.6	1.1	9.6	1.1	-3.7	-14.6
CC(=O)c1ccc(S(=O)(=O)N2CCCC2)cc1	59.7*	0.8	17.7	0.4	-6.5	17.0
CCN(CC)C(=O)COc1ccc(-c2nnc(N3CCCCC3)c3ccccc23)cc1	79.5*	0.5	10.1	0.2	8.2	52.3*
Cc1ccc(CNC(=O)C(=O)NCC2OCCN2C(=O)c2cccs2)cc1 (centres undefined)	.	.	-2.4	.	-1.2	.
N#Cc1cc(S(=O)(=O)c2ccccc2)c(N)[nH]c1=O	40.4	0.9	15.7	0.6	-1.1	5.6
Cn1c(-c2ccc(F)cc2)cnc1SCC(=O)N1CCCCC1	-3.8	0.4	0.7	1	-2.3	61.9*
Cc1ccc(S(=O)(=O)N2CCC(C(=O)Nc3ccc4c(c3)COC4=O)CC2)cc1	-37.2	1.1	-2.9	1.4	-3.0	-9.3
O=C(CN(Cc1ccccc1F)S(=O)(=O)c1ccc(Cl)cc1)NCCCO	14.2	0.5	2.3	0.9	0.2	54.4*
CCOc1ccccc1N(CC(=O)Nc1ccc2c(c1)OCCO2)S(C)(=O)=O	76.6*	0.5	-1.8	0.2	-0.9	45.3
